High-throughput results from PubChem BioAssay.
Integrin act MD: integrin-mediated muscular dystrophy alleviation activation | alpha7betagal myoblasts, beta-gal FDG fluorescence, 48 h | Potency, µM (series often up to 38.3 µM), without a hit: at the top dose activation, usual class: activators | actives 0.064% (n = 350,000);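 further: 100% = response of the positive control SU9516; nearly all actives have a fitted effect of over 60% in size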
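Alpha7betagal+/- myoblasts (passage 13) were plated 16-24 hr, then exposed to compounds (1:260 dilution of DMSO stock) for 48 hours at 37C. After MPER lysis, β-galactosidase reporter activity was read as FDG fluorescence (ex 480/em 540) after 30 minutes.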
VP16 counter: Gal4-VP16 reporter inhibition counter-screen; Drosophila S2 Gal4-VP16 UAS-luciferase, luminescence, 20 h; Potency, µM (doses to about 53.6 µM), for inactives: at the highest dose activity, negative = inhibition, hits mostly inhibitors; actives 3.5% (n = 310,000); AID 2546;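 further: Gal4-VP16 expression switched on by copper sulfate through the metallothionein promoter; on the % scale 0 is the no-effect control and ±100 the full control effect; nearly all actives have a fitted effect of over 50% in size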
RORgamma inh: blocks mouse ROR gamma transcriptional activity. Drosophila S2 Gal4-RORgamma UAS-luciferase reporter, 20 h. Potency, µM (doses to about 53.6 µM), for the others: top-dose activity change, negative = inhibition, most hits filed as inhibitors. actives 5.4% (n = 310,000); further: on the % scale 0 is the no-effect control and ±100 the full control effect; nearly all actives have a fitted effect of over 60% in size
Target sequence (P51450 whole entry, looked up, the tested form may be a part): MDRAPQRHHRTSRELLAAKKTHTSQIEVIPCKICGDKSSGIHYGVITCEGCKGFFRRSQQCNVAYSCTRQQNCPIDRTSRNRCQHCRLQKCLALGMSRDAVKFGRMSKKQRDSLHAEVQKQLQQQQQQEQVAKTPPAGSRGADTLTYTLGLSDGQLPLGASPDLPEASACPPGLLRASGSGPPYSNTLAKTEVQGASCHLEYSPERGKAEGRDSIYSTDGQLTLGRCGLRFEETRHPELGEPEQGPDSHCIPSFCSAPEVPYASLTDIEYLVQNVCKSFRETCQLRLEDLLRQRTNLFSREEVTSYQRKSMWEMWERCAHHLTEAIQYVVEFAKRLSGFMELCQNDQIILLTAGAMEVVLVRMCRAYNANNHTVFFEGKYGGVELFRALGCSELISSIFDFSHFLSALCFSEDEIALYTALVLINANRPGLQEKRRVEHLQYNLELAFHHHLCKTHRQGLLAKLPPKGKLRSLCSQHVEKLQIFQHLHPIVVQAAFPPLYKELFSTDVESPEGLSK
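Luminescence from a UAS-regulated Photinus luciferase reporter in stably transfected Drosophila Schneider cells is measured; decreased signal marks ROR gamma inhibition. Fusion expression is induced by 700 uM copper sulfate for 20 hr.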
Chronic BCR inh: blocks chronic active B-cell receptor signaling; Potency, µM (series often up to 46.1 µM), inactives show at the top dose activity change, negative = inhibition, usual class: inhibitors; actives 0.05% (n = 340,000); ABC-DLBCL IkBa-CBG/CBR reporter, luminescence ratio, 4 h; AID 493014; active means well fitted inhibition curve with a large enough effect in the signal ratio, with a control signal flat, not every such curve was filed as active; inconclusive means small, poorly fitted or top-dose-only effect, or effect the other way, or a change in a side signal; the % refers to the signal ratio;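 further: plate controls were basal doxycycline-induced cells for no effect and cells given 10 µM MG132 for full effect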
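Compounds up to 46 uM were incubated four hours with TMD8 cells whose green CBG68 luciferase is fused to IkappaBalpha; red CBR luminescence normalised the signal, and concentration-effect curves were fitted to fusion, red and ratio data.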
uPA surface inh: inhibitors of cell surface uPA generation; cell surface uPA generation assay, qHTS; Potency, µM (top dose mostly 38.3 µM), for the others: top-dose activity change, negative = inhibition, actives largely listed as inhibitors; actives 0.31% (n = 330,000); active means well fitted inhibition curve with a large enough effect; inconclusive means small, poorly fitted or top-dose-only effect; inactive means no such curve, though single readings can be large or run the other way; tested in mouse RAW 264.7 cells; further: on the % scale 0 is the no-effect control and ±100 the full control effect; nearly all actives have a fitted effect of over 55% in size
Mito fusion act: mitochondrial division inhibition or fusion activation | S. cerevisiae fusion-defective mutant growth rescue, CellTiterGlo 48 h | Potency, µM (top dose mostly 46.1 µM), without a hit: at the highest dose growth rescue (activation), most hits filed as activators | actives 0.23% (n = 320,000); further: % of control where 0% means no effect; nearly all actives have a fitted effect of over 45% in size
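Luminescent cell viability in 1536-well qHTS format served as the measure of rescued growth in ts fusion-mutant S. cerevisiae cultured on non-fermentable YPEG for 48 hours at 37C.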
* hit, by the source's call; [ ] = remark or other dose. Compounds with a hit are over-represented: about 5.5% of the library has one in this group of screens. Unless noted, the call rests on the fitted dose curve; in most records, active means well fitted curve in the direction sought with a large enough effect; inconclusive means small, poorly fitted or top-dose-only effect, or another doubt; inactive means no such curve, though single readings can be large; an effect the other way counts as inactive or inconclusive. Potency means the concentration at half of the fitted maximal effect.

Results for O=C(O)c1ccc(NC2=C/C(=N/S(=O)(=O)c3ccccc3)c3ccccc3C2=O)cc1 ?
Integrin act MD: -61.3%; VP16 counter: 7.94µM*; RORgamma inh: 11.2µM*; Chronic BCR inh: inconclusive; uPA surface inh: -7.1%; Mito fusion act: 11.0%

Results for CCOC(=O)C1=C(C)NC(=S)NC1c1ccsc1 (stereo not given) ?
Integrin act MD: 5.9%; VP16 counter: inconclusive; RORgamma inh: 11.2µM*; Chronic BCR inh: 6.4%; uPA surface inh: 2.4%; Mito fusion act: -8.1%

How did Cc1ccc(CNn2cn[nH]c2=S)cc1 do in these assays?
Integrin act MD: -5.8%; uPA surface inh: -2.9%

Results for Cc1ccc(NC(=O)CSc2nnc(-c3ccncc3)s2)cc1 ?
Integrin act MD: 0.0%; VP16 counter: -2.5%; RORgamma inh: -5.9%; Chronic BCR inh: -15.3%; uPA surface inh: -0.6%; Mito fusion act: -28.6%

How did NNc1ccc2c(C(F)(F)F)cc(C(F)(F)F)nc2n1 do in these assays?
Integrin act MD: -19.5%; VP16 counter: 1.2%; RORgamma inh: 12.6µM*; Chronic BCR inh: -0.4%; uPA surface inh: 5.1%; Mito fusion act: -12.9%

What do the screens show for `COc1ccccc1NC(=O)c1ccc(S(=O)(=O)N2CCOCC2)cc1`?
Integrin act MD: 6.1%; VP16 counter: 2.0%; RORgamma inh: 9.2%; Chronic BCR inh: -0.7%; uPA surface inh: 8.7%; Mito fusion act: 3.3%

What do the screens show for `CCN(CC)CCC(c1ccc(N(C)C)cc1)c1c(OC)cc(OC)c2c1OC(=O)CC2c1ccc(OC)cc1` (stereo not given)?
VP16 counter: 0.8%; RORgamma inh: 12.4%

How did Cc1c(C(=O)OCc2ccccc2)[nH]c2c1C(=O)CC(c1ccco1)C2 (stereo not given) do in these assays?
Integrin act MD: inconclusive; VP16 counter: inconclusive; RORgamma inh: -18.4%; Chronic BCR inh: inconclusive; uPA surface inh: 1µM*; Mito fusion act: -2.7%

Results for CC[C@H](C)[C@H](NC(=O)[C@H](CCC(=O)O)NC(=O)[C@@H](N)CO)C(=O)N[C@@H](CCC(N)=O)C(=O)N[C@@H](CC(C)C)C(=O)N[C@@H](CCSC)C(=O)N[C@@H](Cc1cnc[nH]1)C(=O)N[C@@H](CC(N)=O)C(=O)N[C@@H](CC(C)C)C(=O)NCC(=O)N[C@@H](CCCCN)C(=O)N[C@@H](Cc1cnc[nH]1)C(=O)N[C@@H](CC(C)C)C(=O)N[C@@H](CC(N)=O)C(=O)N[C@@H](CO)C(=O)N[C@@H](CCSC)C(=O)N[C@@H](CCC(=O)O)C(=O)N[C@@H](CCCNC(=N)N)C(=O)N[C@H](C(=O)N[C@@H](CCC(=O)O)C(=O)N[C@@H](Cc1c[nH]c2ccccc12)C(=O)N[C@@H](CC(C)C)C(=O)N[C@@H](CCCNC(=N)N)C(=O)N[C@@H](CCCCN)C(=O)N[C@@H](CCCCN)C(=O)N[C@@H](CC(C)C)C(=O)N[C@@H](CCC(N)=O)C(=O)N[C@@H](CC(=O)O)C(=O)N[C@H](C(=O)N[C@@H](Cc1cnc[nH]1)C(=O)N[C@@H](CC(N)=O)C(=O)N[C@@H](Cc1ccccc1)C(=O)O)C(C)C)C(C)C ?
VP16 counter: -7.1%; RORgamma inh: 9.1%

Results for Nc1ccccc1N=Nc1ccccc1N ?
Integrin act MD: 3.6%; VP16 counter: inconclusive; RORgamma inh: 10µM*; Chronic BCR inh: 1.6%; uPA surface inh: inconclusive; Mito fusion act: -4.5%

Results for COc1cccc(N2CCN(c3ncnc4c3c(-c3ccccc3)cn4-c3ccc(C)cc3)CC2)c1 ?
Chronic BCR inh: 0.3%

How did O=C(NC(=S)NCc1ccccc1)C1CCCCC1 do in these assays?
Integrin act MD: -22.3%; VP16 counter: 7.08µM*; RORgamma inh: 1.58µM*; Chronic BCR inh: 6.8%; uPA surface inh: 3.7%; Mito fusion act: -5.1%

Results for CC(C)(C)C1=CC(=O)C(N2CCOCC2)=CC1=O ?
Integrin act MD: -36.7%; VP16 counter: inconclusive; RORgamma inh: 10µM*; Chronic BCR inh: -0.5%; uPA surface inh: -5.1%; Mito fusion act: 18.6%

Results for CC(C)(C)OC(=O)NCCCCCNC(=O)c1[nH]cnc1C(=O)N[C@@H](CCCCNC(=O)OC(C)(C)C)C(=O)OC(C)(C)C ?
Integrin act MD: -15.3%; VP16 counter: inconclusive; RORgamma inh: inconclusive; Chronic BCR inh: -1.7%; uPA surface inh: -0.2%; Mito fusion act: -4.2%

Results for Cc1ccc(S(=O)(=O)NCCC(=O)N2CC(C)OC(C)C2)cc1C (stereo not given) ?
Integrin act MD: 17.4%; Chronic BCR inh: 1.1%; uPA surface inh: 8.7%; Mito fusion act: 2.4%

Results for COc1ccccc1CNC(=S)NCc1ccc(F)cc1 ?
Integrin act MD: 11.1%; VP16 counter: 7.94µM*; RORgamma inh: 7.08µM*; Chronic BCR inh: 3.5%; uPA surface inh: 1.8%; Mito fusion act: -10.1%

What do the screens show for `COc1cccc(-c2nc3ccccc3s2)c1`?
Integrin act MD: 0.0%; VP16 counter: inconclusive; RORgamma inh: -24.2%; Chronic BCR inh: inconclusive; uPA surface inh: -6.1%; Mito fusion act: -4.4%

Results for CC[C@H](C)[C@H](NC(=O)[C@H](Cc1ccc(O)cc1)NC(=O)[C@@H]1CCCN1C(=O)[C@H](CCCCN)NC(=O)[C@@H](N)CCCCN)C(=O)N[C@@H](CC(C)C)C(=O)O ?
VP16 counter: 1.2%; RORgamma inh: -2.5%

How did CCOc1ccc(/C=N/Nc2nc(N3CCCC3)nc(N3CCCC3)n2)cc1OC do in these assays?
Integrin act MD: 28.2%; VP16 counter: inconclusive; RORgamma inh: 12.6µM*; Chronic BCR inh: -0.7%; uPA surface inh: 0.0%; Mito fusion act: -5.9%

What do the screens show for `Clc1cccc(-c2nc3nc4ccccc4nc3n2Cc2ccccc2)c1`?
Integrin act MD: 24.1%; VP16 counter: -14.8%; RORgamma inh: -8.2%; Chronic BCR inh: 7.8%; uPA surface inh: 4.3%; Mito fusion act: 0.1%

How did CC[C@H](C)[C@@H](NC(=O)O[C@H]1C(=O)c2cc(OC)ccc2O[C@@H]1c1ccc(OC)c(Br)c1)C(=O)OC do in these assays?
VP16 counter: -4.7%; RORgamma inh: -7.5%

How did CN(C)S(=O)(=O)c1ccc(C(=O)Nc2ccc(S(=O)(=O)NC3=NCCCCC3)cc2)cc1 do in these assays?
Integrin act MD: 2.8%; VP16 counter: 3.2%; RORgamma inh: -3.2%; Chronic BCR inh: 0.3%; uPA surface inh: -3.4%; Mito fusion act: 1.5%

Results for Nc1ccc2nc(-c3ccccn3)[nH]c2c1 ?
Integrin act MD: 0.3%; VP16 counter: inconclusive; RORgamma inh: 20µM*; Chronic BCR inh: inconclusive; uPA surface inh: -2.6%; Mito fusion act: -2.0%

How did C/C(CC(=O)NC1CCCCC1)=N\NC(=O)Cc1ccc(-c2ccccc2)cc1 do in these assays?
Integrin act MD: -4.4%; VP16 counter: -2.9%; RORgamma inh: 10.2%; Chronic BCR inh: inconclusive; uPA surface inh: 2.1%; Mito fusion act: 12.1%

How did CC[C@@H](C)[C@@H](O)[C@H](C)C(=O)[C@H](C)/C=C(\C)C[C@H](C)[C@@H]1OC(=O)[C@H]1CC do in these assays?
VP16 counter: 1.5%; RORgamma inh: 17.6%

How did CC1(C(=O)CSc2n[nH]c(-c3ccccc3Cl)n2)CCC(=O)O1 (stereo not given) do in these assays?
VP16 counter: 2.0%; RORgamma inh: -13.5%; Chronic BCR inh: -7.6%; Mito fusion act: 0.2%

What do the screens show for `CC(Oc1ccc(Cl)cc1Cl)c1nc(-c2ccc(NC(=O)c3cccnc3)cc2)no1` (stereo not given)?
Integrin act MD: -51.6%; VP16 counter: inconclusive; RORgamma inh: inconclusive; Chronic BCR inh: -2.7%; uPA surface inh: -8.9%; Mito fusion act: 19.5%

What do the screens show for `CCOc1cccc(C(=O)NC(=S)Nc2ccccc2)c1`?
Integrin act MD: -15.9%; VP16 counter: inconclusive; RORgamma inh: 4.47µM*; Chronic BCR inh: inconclusive; uPA surface inh: 0.4%; Mito fusion act: 1.5%

How did N#C/C(=C(/O)c1ccco1)c1nc2ccccc2[nH]1 do in these assays?
Integrin act MD: 12.3%; VP16 counter: inconclusive; RORgamma inh: 7.08µM*; Chronic BCR inh: inconclusive; uPA surface inh: -8.4%; Mito fusion act: 0.0%
